Source: PubChem BioAssay (National Center for Advancing Translational Sciences (NCATS))
In the library only some 2.3% were active in any assay of this set; here they are far more common.
Tau fluor counter: counter-screen for tau fibril formation inhibitors | tau K18 P301L Alexa594 fluorescence, heparin fibrillization | Potency, µM (highest dose often 57.7 µM), for inactives: at the top dose activity change, negative = decrease | 280,000 compounds, 0.93% hits | AID 1463; note: potency is the fitted concentration of half-maximal effect; nearly all actives have a fitted effect of over 55% in size
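Human K18 P301L tau (15 uM unlabeled plus 0.24 uM Alexa 594-labeled, final) in 100 mM sodium acetate pH 7 was mixed with compound and 20 uM heparin and incubated 6 hr at 37 C.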
USP1-UAF1 inh: inhibitors of human USP1/UAF1 deubiquitinase | Potency, µM (series often up to 57.1 µM), inactives show at the highest dose activity change, negative = inhibition, usual class: inhibitors | recombinant USP1/UAF1, Ub-Rhodamine cleavage fluorescence | 390,000 compounds, 0.23% hits; note: potency is the fitted concentration of half-maximal effect; nearly all actives have a fitted effect of over 60% in size
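High-throughput fluorogenic screen: 1nM USP1/UAF1 complex, Ub-Rho substrate 150nM final, 50mM HEPES pH 7.8 with 0.5mM EDTA, 0.1 mg/ml BSA, 1mM TCEP and 0.01% Tween-20.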
Tau FP inhib: blocks human tau fibril formation measured by polarization. 280,000 compounds, 0.39% hits. K18 P301L tau heparin fibrillization, Alexa594 FP, 6 h. Potency, µM (titrated, usually from 57.7 µM), for the others: at the highest dose activity, negative = inhibition, actives largely listed as inhibitors. P10636; note: potency is the fitted concentration of half-maximal effect; nearly all actives have a fitted effect of over 55% in size
Target sequence (P10636 561-689 P618L limits assumed): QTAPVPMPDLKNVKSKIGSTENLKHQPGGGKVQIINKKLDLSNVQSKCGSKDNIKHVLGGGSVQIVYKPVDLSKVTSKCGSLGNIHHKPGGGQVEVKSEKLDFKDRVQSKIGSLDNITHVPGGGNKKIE
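Human tau K18 […] P301L fragment, 15 uM unlabeled plus 0.24 uM Alexa 594-labeled tau (final), with compound and 20 uM heparin in 100 mM sodium acetate pH 7; 6 hr at 37 C, then Alexa 594 FP read.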
FBPA coupling cs: inhibits coupling enzyme system, counter-screen for aldolase hits; coupling enzyme system counterscreen, AmpLite Red fluorescence; activity change, negative = inhibition, % at 58.2 µM, hits read low; 290,000 compounds, 0.67% hits; AID 2472; in the data active = activity change below about -30%
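Compounds tested against the coupling enzymes alone at 57.5 uM final; readout was AmpLite Red fluorescence (525/598 nm) after 20 min at RT.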
Tau fibril ThT: blocks human tau fibril formation measured by thioflavin T. AID 1460. Potency, µM (top dose mostly 57.4 µM), without a hit: at the top dose activity, negative = inhibition, actives largely listed as inhibitors. 270,000 compounds, 2.1% hits. recombinant tau K18 P301L (four-repeat tau fragment), heparin-induced fibrillization, ThT fluorescence. P10636; note: potency is the fitted concentration of half-maximal effect; nearly all actives have a fitted effect of over 55% in size
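Heparin-induced fibrillization of the P301L-mutant K18 repeat-domain fragment of human tau was followed by ThT binding in quantitative high-throughput format.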
* = called active by the depositor; ? = inconclusive; . = no result given; ! = not confirmed by another sample; [ ] = another dose, or the depositor's remark. Unless noted, calls come from the whole dose curve; as a rule, active = well fitted curve in the direction sought with a large enough effect; inconclusive = small, poorly fitted or top-dose-only effect, or another doubt; inactive = no such curve, though single readings can be large; an effect the other way counts as inactive or inconclusive. % is set by controls: 0 for no effect and ±100 for the full control effect.

SMILES	Tau fluor counter	USP1-UAF1 inh	Tau FP inhib	FBPA coupling cs	Tau fibril ThT
CCOc1cc(C2C(C(=O)OC)=C(C)NC3=C2C(=O)c2ccccc23)cc(Cl)c1O (centres undefined)	7.9µM*[quencher]	5%	?	.	?
CN(C)c1ccc(O)c2c1CC1CC3C(N(C)C)C(=O)C(C(N)=O)=C(O)[C@@]3(O)C(=O)C1=C2O (some centres undefined)	.	-11%	.	.	.
Nc1ccc2nc(C(F)(F)F)[nH]c2c1	-10%	-11%	-4%	-6	?
COc1ccc2c(Cl)c(C(=O)N/N=C/c3c(C)[nH]c4ccccc34)sc2c1	11µM*[quencher]	-21%	8%	0	4.5µM*
O=C1Nc2ccc(Br)cc2C12NNc1ccccc1O2 (centres undefined)	7.1µM*[quencher]	-23%	15%	-2	8.9µM*
COc1ccccc1CNS(=O)(=O)c1ccc(N2CCCCS2(=O)=O)cc1	-5%	-1%	-7%	.	4%
NC(=O)c1cc(-c2ccccc2)sc1NC(=O)CN1CCCCC1	18µM*[quencher]	-23%	?	1	-13%
CNC(=O)C1CCC(Cn2c(=O)c3sccc3n(CC(=O)NCc3ccc(OC)cc3)c2=O)CC1 (centres undefined)	2%	-20%	-3%	.	5%
CSc1nsc(/C=C/Nc2ccc(O)cc2C)c1C#N	?	?	25µM*	-33*	16µM*
Cc1cccc(NC(=O)c2ncn3c2C(=O)N(C)CC3)c1	.	-23%	.	.	.
CC1=CC2=NC(=O)/C(=C/c3coc4ccc(Cl)cc4c3=O)C(=N)N2O1	?	28µM*	-7%	-3	?
O=C1c2ccccc2-c2cccc(NS(=O)(=O)c3ccc(C(F)(F)F)cc3)c21	?	28µM*	2%	1	?
COc1ccccc1C1C2=C(N=c3s/c(=C/c4cccc(OCC(=O)O)c4)c(=O)n31)c1ccccc1CC2 (centres undefined)	?	-16%	?	-3	16µM*
Cc1cccc(NC(=O)C2CCCN(c3nc4ccccc4s3)C2)c1C (centres undefined)	-3%	-23%	-1%	.	1%
C=CCn1c(=O)/c(=C2/Sc3cc(OC)ccc3N2C)s/c1=C1\C(=O)N(CC)C(=S)N1C	-20%	.	19%	0	10µM*
CC(C)(C)NC(=O)[C@@H]1C[C@H]2CCCC[C@@H]2CN1C[C@H](O)[C@H](Cc1ccccc1)NC(=O)[C@@H](CC(N)=O)NC(=O)c1ccc2ccccc2n1	.	.	.	2	.
COc1cc(/C=C2/C(=O)c3cccc([N+](=O)[O-])c3C2=O)c(Br)cc1O	?	?	?	-9	13µM*
CCC(=O)Nc1ccccc1-c1nc2ccccc2n(CC(=O)Nc2ccccc2OC)c1=O	10%	0%	11%	.	6%
COc1ccc(/C=C/C=C2\N=C(SC)SC2=O)cc1	-29%	-11%	?	-2	4µM*
COc1ccc(-c2noc(Cn3c(=O)c4ccccc4n(CC(=O)Nc4cccc(C(F)(F)F)c4)c3=O)n2)cc1	-9%	-7%	11µM*	.	?
COc1ccc(NC(=O)c2c(NCc3cccs3)sc3c2CCCC3)cc1	?	3%	-10%	.	?
O=C1Cc2ccccc2Sc2c(OCCN3CCCCC3)cccc21	-1%	-2%	-3%	-50*	-5%
Cc1ccsc1CCN1C(=O)N(c2ccccc2)C(=O)C1CC(=O)Nc1ccc(Cl)cc1 (centres undefined)	?	-3%	?	.	7%
CCn1c(=O)c2sccc2n2c(CCCC(=O)N3CCN(c4cccc(Cl)c4)CC3)nnc12	-6%	-28%	-8%	.	-8%
Cc1ccc(S(=O)(=O)Nc2cc3c(cc2NCc2ccccc2)n(C)c(=O)n3C)cc1	?	-7%	?	.	?
CCOc1cc(/C=N/NC(=O)Nc2ccccc2)ccc1O	-28%	-20%	14%	-2	?
